# Laboratory results published in the supplement of paper PMC10105736.
# A number with no mark means an inactive call.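 How the source made its calls: active = MAPPIT score above the 99th percentile of random reference set scores in the same batch; inactive = at or below it.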
# How the values were obtained:
# Experiment in all cases: MAPPIT interaction score (arbitrary units); higher = stronger binary interaction signal, active = hit call of the paper
# glob1 = settings: MAPPIT configuration: N-N
# grp = settings: MAPPIT configuration: N-N; pair source set: DPIM
# gsb-n = settings: MAPPIT configuration: N-N; pair source set: Finley_Y2H
# fwe = settings: MAPPIT configuration: N-C; pair source set: screen_4
# fz = settings: MAPPIT configuration: N-C; pair source set: Lit-BM-16
# gukh = settings: MAPPIT configuration: N-C; pair source set: Lit-BM-16
# mRpL39 = settings: MAPPIT configuration: N-N; pair source set: DPIM
# fon = settings: MAPPIT configuration: N-N; pair source set: Finley_Y2H
# flw = settings: pair source set: Lit-BM-16
# emb = settings: MAPPIT configuration: N-N; pair source set: Lit-BM-16
# 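Further: HEK293T cells with Epo stimulation, STAT-responsive firefly luciferase reporter, fold induction versus unstimulated cells divided by the larger fold induction of two negative controls lacking either bait or prey.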
binder,measurement,setting,value
eIF2gamma (protein) MATAEAQIGVNRNLQKQDLSNLDVSKLTPLSPEVISRQATINIGTIGHVAHGKSTVVKAISGVQTVRFKNELERNITIKLGYANAKIYKCDNPKCPRPASFVSDASSKDDSLPCTRLNCSGNFRLVRHVSFVDCPGHDILMATMLNGAAVMDAALLLIAGNESCPQPQTSEHLAAIEIMKLKQILILQNKIDLIKESQAKEQYEEITKFVQGTVAEGAPIIPISAQLKYNIDVLCEYIVNKIPVPPRDFNAPPRLIVIRSFDVNKPGCEVADLKGGVAGGSILSGVLKVGQEIEVRPGVVTKDSDGNITCRPIFSRIVSLFAEQNELQYAVPGGLIGVGTKIDPTLCRADRLVGQVLGAVGQLPDIYQELEISYYLLRRLLGVRTDGDKKGARVEKLQKNEILLVNIGSLSTGGRISATKGDLAKIVLTTPVCTEKGEKIALSRRVENHWRLIGWGQIFGGKTITPVLDSQVAKK,MAPPIT interaction score,glob1; pair source set: RRS,0.425
CG6724 (protein) MDVDNGEGQVQVHLKTKQEHYAVPDVPYAIDGTVTTVELNTFVNALLRQKDGSSDTDFDFLVFDEYLRGRLCDHLREKAISFEDAIEIEYVERFPAPEPQDCLLHDDWVSAVKARGKWILSGCYDNTLNLWTNKGKHILTISGHTAPIKAVDWISLDEETGRFVSTSQDQTAMLWQWNVGSNSVECVSVCKGHERGVDSVSVSPDGLRFATGSWDTMLKVWSAELDDAVEGSSKRMKESGVRTPKITLQGHRESVSAVQWMDATTLLTGSWDHTLKVWDLSLEGIKTEISTNKSIFDASYSKLNRLILTASADKNLRLYDPRTNQGSVVRNTYLGHNAWVQTVMWSTTEEFLFVSGAYDNQNKLWDCRSPKAPLYDLLGHGEKVLDIDWSNPKYIVSGGVDNTVRVFKSRKALAEEAETK,MAPPIT interaction score,grp,0.11
MED6 (protein) MASRQMTNDHLRLSWHDTQMMATLSPQTVMDYFCRKSNPFYDHMCNNETVRMQRLGPEHLHNMIGLEYILLHVAEPILYVIRKQHRHNPSEATPIADYYIIGGTVYKAPDLANVINSRILNTVVNLQSAFEEASSYARYHPNKGYTWDFSSNKVFSDRSKSDKKDANSAKDENSGTLFQKQRVDMLLAELLRKFPPPIPPMLQNLQQPPPAGDDLNTARNASEMNNATGPLDIKTEGVDMKPPPEKKSK,MAPPIT interaction score,glob1; pair source set: Lit-BS-16,-0.386
slp2 (protein) MVKIEEGLPSSEISAHSLHFQHHHHPLPPTTHHSALQSPHPVGLNLTNLMKMARTPHLKSSFSINSILPETVEHHDEDEEEDVEKKSPAKFPPNHNNNNLNTTNWGSPEDHEAESDPESDLDVTSMSPAPVANPNESDPDEVDEEFVEEDIECDGETTDGDAENKSNDGKPVKDKKGNEKPPYSYNALIMMAIRQSSEKRLTLNGIYEYIMTNHPYYRDNKQGWQNSIRHNLSLNKCFVKVPRHYDDPGKGNYWMLDPSAEDVFIGGSTGKLRRRTTAASRSRLAAFKRSLIGPMFPGLAAYPQFGQFLTYPPTAPSLLASMYQRYNPFAPKGGPGHPGLPPGLPGLPGPPGPQGPPGPPPPPFVAPPTSSELYQRLQYQQLLHQHAAAAALAAHQRQLSVAAASAASQPPPTHHHPHLAVGQAPLSPGGDSPGPSPQPLHKPVTVVSRNS,MAPPIT interaction score,gsb-n,-0.371
Arl8 (protein) MLALINRILEWFKSIFWKEEMELTLVGLQFSGKTTFVNVIASGQFAEDMIPTVGFNMRKITRGNVTIKVWDIGGQPRFRSMWERYCRGVNAIVYMVDAADLDKLEASRNELHSLLDKPQLAGIPVLVLGNKRDLPGALDETGLIERMNLSSIQDREICCYSISCKEKDNIDITLQWLIQHSKSQSR,MAPPIT interaction score,fwe,3.21
Patj (protein) MHLSADISSALQQIEAVKKGIDESDDPKLQMQTAESLSTILGILQDPVFRTIVHVQDSLSELNAQLAQHPSMLPNDFDIDVAGNLVLSLNGGEVMYDFDEQRSSSHSHSAPGSPDKSGGVGEEPRPQSQNSKGAGVADLYATDYAQIQAIELVNDGTGLGFGIIGARNSGVIVKTILPGGVADKDGRLRSGDHILQIGDVNLHEMVSEQVAAVLRQSGTHVRLVVARPVEQSVPTPQYALEPGTAVVPTRVLVDPAELERYLISTGYPEIFGESSTASTPQTTTEDDRFVYRGETSMLIDPNIDLEELLALPETEKLQVELKKDANGLGITIAGYVCEKEELSGIFVKSVSPGSAADLSGRIRVNDRIIEVDGQSLQGYSNHQAVELLKKSGQVVNLRLERYLRGPKFEQLQQAIAANDKLPSSAPGTPSRAPMPTPVATTSSATTTPSRSITRELEEEALPAPEAFMTTPPSVTTMTTTTLSSFGAGKQLVAVRDSLDGSTKIIPTEVVPLADKTEAKNSGVITRHKYYTDPELSDDAETEIIRKWQKIVGSDVEVIVAQIKKFAVGGLGISLEGTVDVEGGREVRPHHYIRSILPDGPVGVNGVLRSGDELLEVNGERLLGMNHLEVVAILKELPLDVRMVCGRNRNSSLLPFSDDTLKKLSNNFENLLPATDRLVKAKSDGSLATAGSVADGDSVAAAAASFSKLKSRSLEPLTGLAMWSSQPQIIELVKGDRGLGFSILDYQDPLDPNDTLIVIRSLVPGGVAQLDGRLIPGDRLLFVNSINLENASLDQAVQALKGASKGVVRIGVAKPLPMTDNSLKACSNASTTSEETLDAQPSPPALPTVAPPAMPPSASMGAEPDLIPDWRN,MAPPIT interaction score,fz,2.4
dlg1 (protein) MPVKKQEAHRALELLEDYHARLSEPQDRALRIAIERVIRIFKSRLFQALLDIQEFYELTLLDDSKSIQQKTAETLQIATKWEKDGQAVKIADFIKSSNLNRNCAYEFNNDASSNQTNQSALNQNPIANNVSAQAQAEALSRTFKSELEEILNQRMRIESDTENAKEPTVEQQQKQQQAQQRSSRSPQQQNPQQQQGSKSRSGSQTVNGDDSWLYEDIQLERGNSGLGFSIAGGTDNPHIGTDTSIYITKLISGGAAAADGRLSINDIIVSVNDVSVVDVPHASAVDALKKAGNVVKLHVKRKRGTATTPAAGSAAGDARDSAASGPKVIEIDLVKGGKGLGFSIAGGIGNQHIPGDNGIYVTKLMDGGAAQVDGRLSIGDKLIAVRTNGSEKNLENVTHELAVATLKSITDKVTLIIGKTQHLTTSASGGGGGGLSSGQQLSQSQSQLATSQSQSQVHQQQHATPMVNSQSTEPGSRYASTNVLAAVPPGTPRAVSTEDITREPRTITIQKGPQGLGFNIVGGEDGQGIYVSFILAGGPADLGSELKRGDQLLSVNNVNLTHATHEEAAQALKTSGGVVTLLAQYRPEEYNRFEARIQELKQQAALGAGGSGTLLRTTQKRSLYVRALFDYDPNRDDGLPSRGLPFKHGDILHVTNASDDEWWQARRVLGDNEDEQIGIVPSKRRWERKMRARDRSVKFQGHAAANNNLDKQSTLDRKKKNFTFSRKFPFMKSRDEKNEDGSDQEPFMLCYTQDDANAEGASEENVLSYEAVQRLSINYTRPVIILGPLKDRINDDLISEYPDKFGSCVPHTTRPKREYEVDGRDYHFVSSREQMERDIQNHLFIEAGQYNDNLYGTSVASVREVAEKGKHCILDVSGNAIKRLQVAQLYPVAVFIKPKSVDSVMEMNRRMTEEQAKKTYERAIKMEQEFGEYFTGVVQGDTIEEIYSKVKSMIWSQSGPTIWVPSKESL,MAPPIT interaction score,gukh,1.68
same,MAPPIT interaction score,mRpL39,0.743
Slh (protein) MLTLRERQINAIKQMLNLNSQQPKALAAEPVWKILIYDRVGQDIISPIISIKELRELGVTLHVQLHSDRDSIPDVPAIYFCLPTDENLDRIQQDFSSGLYDVYHLNFLAPITRSKIENLAAAALHAGCVANIHRVYDQYVNFISLEDDFFILKHQQSDQLSYYAINRANTRDEEMEALMDSIVDSLFALFVTLGNVPIIRCPRNSAAEMVARKLEKKLRENLWDARANLFHMDATQAGGGVFSFQRPVLLLLDRNMDLATPLHHTWSYQALVHDVLDLGLNLVYVEDETASAGARKKPKACDLDRNDRFWMTHKGSPFPTVAEAIQEELESYRNSEEEIKRLKTSMGIEGESDIAFSLVNDTTARLTNAVNSLPQLMEKKRLIDMHTKIATAILNFIKARRLDSFFEIEEKVMSKQTLDRPLLDLLRDGEFGQAEDKLRLYIIYFICAQQLPESEQERLKEALQAAGCDLTALAYVQRWKGIMNRSPSISQATQYEGGGTKTVSMFTKLVSQGSSFVMEGVKNLVVKRHNLPVTKITEQVMECRSNAETDDYLYLDPKLLKGGEVLPKNRAPFQDAVVFMVGGGNYIEYQNLVDFIKQKQTSNVQRRIIYGASTLTNARQFLKELSALGGEIQSPTATS,MAPPIT interaction score,fon,-0.252
Nop17l (protein) MSASRSRNKQSKLCDDERLDISRDEFNRFQEAFGKEEFRKLFFDYVDEIQDPENRKIYESEITQLEKERGVEVRFIHPKPGFVIKTALDGELKCFINIASCEEIQRPKNEVATDPSSGSRGLSWSIPMAQTTSRDDFDAKNNHCKVFDVVFHPDALHLAMRNKQFRQCLIDTALDAIEREYKVSLDRANLKFPKLDYKGIPRPTVIRKMADNPTAEEQEPHPLAHMFPTKPPAPGKQEPRVLPMKTKPSPVPEFTVPRYTIKHSHDVDLSEYTDELDAKLHVTVPRSLVVEIELPLLRSTAECQLDVTSKSIYLFSERQGAKYRLKLDLPFIVDDKAGRARFDTDMRRLSITLPVVRKSIQEQAQMHETLRHFSREDSGVELHSNSESPVEEDPDGELSDSKADISETSSPSVAPANSPFLKSSVHYQLPSKFDCNVLDNVMAFVLHVPNVQPDSIEQLREQRSLHLKFATIGSGYYPTHYAFYVELSAEHEDSSIESAEAEAWDNNVVLKLCLNSQSETPASYLAGLDATELKEYPVHGQYHVKSKGKVNAKKDNAPLDVKFERNQEGHALKVTIRPGTKEEEEDKENQDQEPESDQQQQQQVQNKKPGKKQRKKNKKERSLSESACADMILQEPLAKTNELQPRATFKLPPQRKQRSYSECNDSTGRSHRGILKRFSRYGPRPSMSDSWSSIDDSSSYSCSVDASGTSLFSQSFGGIPEEDRSDAGLSESCKKTVRFNDHIMKQVFRLDSSILGQRKKNQKRRDLKLRAQQRRLSEGDSVDYEETRGSALKQEENPSRNCNDSGLDLTGAAGAHSNNNESDAKNTMMFEMDD,MAPPIT interaction score,flw; MAPPIT configuration: N-C,3.31
same,MAPPIT interaction score,flw; MAPPIT configuration: N-N,0.884
mbo (protein) MSLTDVLELNKTELFAKIRNGLPVVQRTQNLLDCKDDLLFAWHAKDSCLLVRNWRSSLAAKVNIQFQTLIPSSLVSLEVDRVLASNEGSLVALSGPRGVVIMELPRRWGPDGYYKDGKPVITCRTFGLDTQLFLKNPHLEVRQVRWHPHSVSDSTLLVLLNNNTIRVYNHSKLRHVWQVGPPVLRSGANNSLCDFGELAVDFDIAPAAKPRVTEPETAGNNETTLDKSNKTLVAAKSLPKQERIEWPMVVLRENGNIYILMTGVDSENTRLQGPVTITPQAHDNYGLESCALMIIPSLPPTIVIAESNGKLHHALLMEAEATEHSFNEVDDSVLIEPAEYVVHVLETVELELGISAPATGKEGGNCPIYLKRDLINELRYFAYHNAGLHAVTVSFIAELQRYLESESDEDRLELAVSASAEYILCTKFDSSETVNAVFGLALLQIPAGIVLLLGSGQVISLKLVIDAQLLVTPNENKPVDSEVSQQESGPPFVDTIKSLLQRSVNQPILADKLSSPSAQESFELLNQAIEVLREQYLKRHDLVRAAFTRHINQIQLKKEQQLQEIQDLEQERELISERAHKLAERFEEISYNQELLVRKCNALMQRANASLPNSVIAEREFSQEVIRLNKVTQSLAAGLETAKKTFNKQRYHIAQSQEDLKKNAYELPEKQHRTITEILTQLTGEIDRQITDVKRINKIVGI,MAPPIT interaction score,emb,0.0885
